Data on 39 compounds can be found in PubChem BioAssay (Tox21).

Records with an inconclusive call do not appear. Where a call stands in place of a potency, no number is given. Active and inactive are the calls of the source. Calls come from the whole dose curve; as a rule, active = well fitted inhibition curve with a large enough effect in the repeat runs; inconclusive = weak or mixed curves; inactive = flat fitted curve, though single readings scatter.
Potency is the fitted concentration of half-maximal effect.

Sequence of Voltage-gated inwardly rectifying potassium channel KCNH2 (Homo sapiens) (Q12809 whole entry, looked up): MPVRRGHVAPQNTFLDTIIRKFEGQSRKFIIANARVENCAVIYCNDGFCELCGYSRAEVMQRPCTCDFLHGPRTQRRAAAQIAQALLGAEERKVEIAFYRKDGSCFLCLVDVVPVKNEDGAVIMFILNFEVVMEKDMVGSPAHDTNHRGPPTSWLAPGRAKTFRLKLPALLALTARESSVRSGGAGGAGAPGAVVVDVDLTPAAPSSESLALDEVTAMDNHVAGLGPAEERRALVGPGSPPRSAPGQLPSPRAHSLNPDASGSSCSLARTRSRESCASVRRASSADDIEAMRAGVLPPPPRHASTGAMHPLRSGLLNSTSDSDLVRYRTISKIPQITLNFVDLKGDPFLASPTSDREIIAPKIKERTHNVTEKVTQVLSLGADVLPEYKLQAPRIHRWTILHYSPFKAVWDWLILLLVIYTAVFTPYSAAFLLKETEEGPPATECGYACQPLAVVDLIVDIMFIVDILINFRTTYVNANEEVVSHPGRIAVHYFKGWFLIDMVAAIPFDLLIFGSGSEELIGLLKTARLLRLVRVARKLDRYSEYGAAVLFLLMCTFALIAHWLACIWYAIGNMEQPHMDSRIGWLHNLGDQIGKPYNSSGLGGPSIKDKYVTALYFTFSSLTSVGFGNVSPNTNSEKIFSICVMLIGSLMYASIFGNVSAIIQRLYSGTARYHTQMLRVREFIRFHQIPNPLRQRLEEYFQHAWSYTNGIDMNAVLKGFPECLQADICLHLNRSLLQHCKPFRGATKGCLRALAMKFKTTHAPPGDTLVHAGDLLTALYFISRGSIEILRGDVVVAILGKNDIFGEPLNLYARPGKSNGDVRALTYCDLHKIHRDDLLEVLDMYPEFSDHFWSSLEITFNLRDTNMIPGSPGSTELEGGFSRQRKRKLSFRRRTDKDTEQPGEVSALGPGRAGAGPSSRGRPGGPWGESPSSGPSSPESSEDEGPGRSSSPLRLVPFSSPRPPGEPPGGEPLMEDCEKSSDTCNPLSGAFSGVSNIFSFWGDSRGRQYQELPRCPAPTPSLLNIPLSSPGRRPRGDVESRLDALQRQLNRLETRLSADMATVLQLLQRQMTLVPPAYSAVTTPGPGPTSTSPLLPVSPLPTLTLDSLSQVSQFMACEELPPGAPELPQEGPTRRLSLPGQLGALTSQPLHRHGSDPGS

The target of the assay is Voltage-gated inwardly rectifying potassium channel KCNH2 (Homo sapiens) (UniProt Q12809). The experiment in a line: Human Ether-a-go-go-Related Gene (hERG) channel small molecule antagonists: fluorescence cell-based qHTS assay (AID 1671200). Note: nearly all actives have a fitted effect of over 50% in size. As to conditions: hERG-U2OS cells, FluxOR thallium flux fluorescence; series mostly up to 76.8 µM. Put shortly:
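Cell line hERG-U2OS; dye FluxOR II, 1 h RT dark; Tl+ stimulus; ex 480/em 540 nm, read each second for 2 min.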
Background: Block of hERG is tested as a sign of cardiac risk.
`CCC1(c2cnc[nH]2)Cc2ccccc2C1`: the Potency result was “inactive”.
The value for `CCCCCCCCC(C)=O` was “inactive”; that for `CCCCCCC(C)OC(=O)COc1nc(F)c(Cl)c(N)c1Cl` (centres undefined) was 38.9 µM (active); that for `O=C1C=CC(=O)N1c1ccccc1` was 49 µM (active).
On to `CC(=O)OC1CCCCC1`, for which the Potency result was “inactive”.
Under `O=Nc1ccc(NO)cc1` stands “inactive”; under `Nc1cc(Cl)c([N+](=O)[O-])cc1O`, “inactive”.
Under `CC1=C(/C=C/C(C)=C/C=C/C(C)=C/C(=O)Nc2ccc(O)cc2)C(C)(C)CCC1` stands “inactive”; under `CCCOc1sc(C(=O)N2CCC(c3cc(CN)ccc3F)CC2)c(C)c1Br`, 5.65 µM (active).
Under `N#CSCSc1nc2ccccc2s1` stands “inactive”; under `CO[Si](CCC1CCC2OC2C1)(OC)OC` (centres undefined), “inactive”; under `CC(=O)Oc1ccc(C2(c3ccc(OC(C)=O)cc3)C(=O)Nc3ccccc32)cc1`, “inactive”.
As for `CCCCCCCOC(=O)c1ccccc1C(=O)OCCCCCCC`, the Potency entry is “inactive”.
`COc1ccc2sc(C(=O)Nc3nnn[nH]3)c(OC(C)C)c2c1`: the Potency result was “inactive”.
The value for `O=C(O)Cc1ccc(OCCNC[C@H](O)c2ccccc2)cc1` was “inactive”; that for `C=C(c1ccc(C(=O)O)cc1)c1cc2c(cc1C)C(C)(C)CCC2(C)C` was “inactive”.
`COc1cccc(CCc2ccccc2OCC(CN(C)C)OC(=O)CCC(=O)O)c1` (centres undefined): the Potency result is “inactive”.
The value for `CN(C)CCN1CCOCC1` was “inactive”.
Consider `CCOC(/C=C(\C)CCC=C(C)C)OCC`, for which the Potency result is “inactive”.
Turning to `CCC1CCCCC1`, the Potency entry was “inactive”.
Under `C=CC(C)(CCC=C(C)C)OC(=O)/C=C/c1ccccc1` (centres undefined) stands “inactive”; under `CCCCCCCC(=O)OCC`, “inactive”; under `CC(C)c1cccc(C(C)C)c1N1C(=O)c2ccc(O)cc2C1=O`, “inactive”.
In the case of `S=P(N1CC1)(N1CC1)N1CC1`, the Potency entry was “inactive”.
The value for `C/C=C/c1ccc(OC)c(OC)c1` was “inactive”; that for `CCCCOCC` was “inactive”.
The value for `CCCCNc1c(C(=O)OCC)c(C)nc2c1cnn2CC` was “inactive”; that for `COC(=O)NCCC[Si](OC)(OC)OC` was “inactive”; that for `CC(=O)C=O` was “inactive”.
In the case of `CCN(CC)CCSC(=O)C(c1ccccc1)c1ccccc1`, the Potency was 2.68 µM (active).
Under `Cc1oc(-c2ccccc2)nc1CCOc1ccc(C[C@H](Nc2ccccc2C(=O)c2ccccc2)C(=O)O)cc1` stands “inactive”; under `Oc1ccc(-c2ccc(O)cc2)cc1`, “inactive”.
The value for `CC(CN(C)C)CN1c2ccccc2CCc2ccccc21` (centres undefined) was 15.1 µM (active).
Under `CCN(CC)CCOc1ccc(C(O)(Cc2ccc(Cl)cc2)c2ccc(C)cc2)cc1` (centres undefined) stands 1.34 µM (active); under `CCC(C)C(=O)OC` (centres undefined), “inactive”.
As to `CCC(C)c1ccccc1` (centres undefined), the Potency result was “inactive”.
Under `CCOC(OCC)C(=O)c1ccccc1` stands “inactive”; under `Clc1ccc(C(Cn2ccnc2)OCc2ccsc2Cl)c(Cl)c1` (centres undefined), 9.52 µM (active); under `CCCCCCCCCC(=O)N(C)C`, “inactive”.
